Type in all cases: functional
Assay [1] concerns the target Solute carrier family 2, facilitated glucose transporter member 1 (Homo sapiens) (UniProt P11166). Briefly: ST_JUDE_LEISH: Cytotoxicity at 2uM final concentration against transgenic Leishmania Mexicana promastigotes LmGLUT1 that are glucose transport deficient and complemented with the human glucose transporter GLUT1. Activity is measured by DNA content using SYBR green in vitro.

Assay [2] addresses Hexose transporter 1 (Plasmodium falciparum) (UniProt O97467). Briefly: ST_JUDE_LEISH: Cytotoxicity at 2uM final concentration against transgenic Leishmania Mexicana promastigotes LmPfHT that are glucose transport deficient and complemented with the Plasmodium falciparum hexose transporter. Activity is measured by DNA content using SYBR green in vitro.
The target in assay [3] is Glucose transporter (Leishmania mexicana) (UniProt O61059). In words: ST_JUDE_LEISH: Cytotoxicity at 2uM final concentration against transgenic Leishmania Mexicana promastigotes LmGT2 that are glucose transport deficient and complemented with the L. Mexicana glucose transporter 2. Activity is measured by DNA content using SYBR green in vitro.

Each structure is given as a SMILES string.

One may read the inhibition as the change of the read-out against control, counted positive when it falls.

Chain of Solute carrier family 2, facilitated glucose transporter member 1 (Homo sapiens) (P11166 whole entry): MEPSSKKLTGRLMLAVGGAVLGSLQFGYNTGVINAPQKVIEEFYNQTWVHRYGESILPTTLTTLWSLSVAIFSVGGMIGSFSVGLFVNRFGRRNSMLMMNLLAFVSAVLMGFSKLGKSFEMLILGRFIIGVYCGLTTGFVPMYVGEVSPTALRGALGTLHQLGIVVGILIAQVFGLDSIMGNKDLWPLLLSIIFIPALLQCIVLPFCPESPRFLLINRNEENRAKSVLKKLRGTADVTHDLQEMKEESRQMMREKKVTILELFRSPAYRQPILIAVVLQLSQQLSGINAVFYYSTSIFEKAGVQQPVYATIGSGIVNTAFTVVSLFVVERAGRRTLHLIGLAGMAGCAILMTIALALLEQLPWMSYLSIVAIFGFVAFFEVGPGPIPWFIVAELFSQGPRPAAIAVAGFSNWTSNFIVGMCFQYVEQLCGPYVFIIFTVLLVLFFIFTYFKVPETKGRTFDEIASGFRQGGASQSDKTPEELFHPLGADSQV

Consider `CC(C)C(C)(C#N)NC(=O)CSc1nc2ccc([N+](=O)[O-])cc2s1` (stereo unspecified), for which the inhibition in assay [1] was -0.35%; in assay [2] it was 0.01%; in assay [3], -1.55%.
`COc1ccccc1C1CC(c2ccc(C)cc2)=NN1C(=O)c1ccccc1` (stereo unspecified): the results for the inhibition in assay [1], in assay [2] and in assay [3] were 8.25%, 8.06% and 5.66%, respectively.
On the same counts, the results for `Cc1ccc(-c2noc(COc3ccccc3C(=O)NC3CCCC3)n2)cc1` are 3.88%, 6.24% and 6.15%.
With `N#Cc1ccc(-c2ccc(C(=O)NCCCCN3CCC(c4cn(CCCO)c5ccccc45)CC3)cc2)cc1`, the values for the inhibition in assay [1], in assay [2] and in assay [3] were 2%, 1.61% and 1.21%, respectively.
Consider `O=C(NCc1ccc(F)cc1)Nc1ccc(-c2cccc(-c3nc4cc(F)ccc4[nH]3)c2)cc1`, for which the values for the inhibition in assay [1], in assay [2] and in assay [3] were 7.44%, 6.92% and -1%, respectively.
Turning to `Cc1ccc(Nc2nc(N/N=C/c3cc4c(cc3Br)OCO4)nc(Nc3ccc([N+](=O)[O-])cc3)n2)cc1C`, the figures for the inhibition in assay [1], in assay [2] and in assay [3] were 1.58%, 2.19% and 4.71%, respectively.
Taken in the same sequence, the figures for `O=S(=O)(c1ccc(NC(S)=NN=Cc2ccccn2)cc1)N1CCCCC1` were 3.4%, 6.75% and 5.11%.
On the same counts, the results for `N#Cc1ccc(C(=O)Nc2cccc(-c3ccc(CN4CCCC4)cc3)c2)cc1` are 11.4%, 9.72% and 9.04%.
On the same counts, the results for `O=C(Nc1cccc(-c2cccc(-c3nc4ccccc4[nH]3)c2)c1)Nc1ccc2c(c1)OCO2` are 4.3%, 4.48% and 1.05%.
For `Cc1cccc2nc(-c3ccc(-c4ccc(NC(=O)NCc5cccc(F)c5)cc4)s3)[nH]c12`, the figures for the inhibition in assay [1], in assay [2] and in assay [3] were 7.99%, 9.74% and 5.43%, respectively.
On to `CCn1c(-c2nonc2N)nc2c(-c3cccc(NC(=O)Nc4cccc(Cl)c4)c3)ncc(OCCCN)c21`, for which the inhibition in assay [1] was 4.22%; in assay [2] it was 3.86%; in assay [3], 2.75%.
For `Oc1cc(Nc2ccnc3cc(-c4cccc(CN5CCOCC5)c4)ccc23)c(F)cc1Cl`, the inhibition in assay [1] turned out to be 4.47%; in assay [2], 4.48%; in assay [3], 3.67%.
